Experimental data as given in the supplement of paper PMC8975748.
Structures can show the parent of a compound that is named as a salt. ± gives the standard deviation of the averaged measurements.

Legend:
[1] = system: Saccharomyces cerevisiae BY4741 SeMeCo community; experiment: mean cell size (pixel area) (pixels); higher = larger cells; details: 10 µM; 24 h; SM minimal medium
Outline: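 Plates of 384 wells were acoustically predosed with drug at a final 10 µM in SM medium, and 70 µl of a Saccharomyces cerevisiae BY4741 preculture diluted from OD600 = 1.0 to OD600 = 0.3 was added for 24 h. The yeast formed a four-plasmid fluorescent community in which each plasmid complements one auxotrophy and carries a fluorescent marker. Fixed cells were imaged by automated confocal microscopy and analysed in Harmony for mean cell pixel area per well. Values are means of 3 replicates. Same SeMeCo high-content imaging drug screen: Selleck FDA-approved drugs at 10 µM, 24 h in SM medium, 384-well plates, 3 replicates.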

[2] = system: Saccharomyces cerevisiae BY4741 SeMeCo community; experiment: z-score of prototroph abundance vs DMSO median; higher = larger share of this subpopulation than in DMSO controls; details: 10 µM; 24 h; SM minimal medium; subpopulation (auxotrophy): Prototroph
Outline: (§1)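 A Saccharomyces cerevisiae BY4741 community carried four plasmids, each restoring one auxotrophy and encoding a distinct fluorescent protein. It was pre-grown overnight to OD600 1.0, diluted to 0.3, and 70 µl was added to 384-well plates acoustically predosed with library drugs (10 µM final), then grown 24 h in minimal SM medium. Cells were paraformaldehyde-fixed and imaged by automated confocal microscopy, with single-auxotroph fluorescent strains setting thresholds and autofluorescence correction. Each subpopulation's abundance was scored as a z-score against the vehicle-well median.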

[3] = system: Saccharomyces cerevisiae BY4741 SeMeCo community; experiment: z-score of subpopulation abundance vs DMSO median, subpopulation auxotrophic for M; higher = larger share of this subpopulation than in DMSO controls; details: 10 µM; 24 h; SM minimal medium; subpopulation (auxotrophy): M
Outline: as §1

[4] = system: Saccharomyces cerevisiae BY4741 SeMeCo community; experiment: z-score of subpopulation abundance vs DMSO median, subpopulation auxotrophic for L; higher = larger share of this subpopulation than in DMSO controls; details: 10 µM; 24 h; SM minimal medium; subpopulation (auxotrophy): L
Outline: as §1

[5] = system: Saccharomyces cerevisiae BY4741 SeMeCo community; experiment: z-score of subpopulation abundance vs DMSO median, subpopulation auxotrophic for U; higher = larger share of this subpopulation than in DMSO controls; details: 10 µM; 24 h; SM minimal medium; subpopulation (auxotrophy): U
Outline: as §1

[6] = system: Saccharomyces cerevisiae BY4741 SeMeCo community; experiment: z-score of subpopulation abundance vs DMSO median, subpopulation auxotrophic for H; higher = larger share of this subpopulation than in DMSO controls; details: 10 µM; 24 h; SM minimal medium; subpopulation (auxotrophy): H
Outline: as §1

[7] = system: Saccharomyces cerevisiae BY4741 SeMeCo community; experiment: z-score of subpopulation abundance vs DMSO median, subpopulation auxotrophic for LU; higher = larger share of this subpopulation than in DMSO controls; details: 10 µM; 24 h; SM minimal medium; subpopulation (auxotrophy): LU
Outline: as §1

[8] = system: Saccharomyces cerevisiae BY4741 SeMeCo community; experiment: z-score of subpopulation abundance vs DMSO median, subpopulation auxotrophic for LM; higher = larger share of this subpopulation than in DMSO controls; details: 10 µM; 24 h; SM minimal medium; subpopulation (auxotrophy): LM
Outline: as §1

[9] = system: Saccharomyces cerevisiae BY4741 SeMeCo community; experiment: z-score of subpopulation abundance vs DMSO median, subpopulation auxotrophic for HM; higher = larger share of this subpopulation than in DMSO controls; details: 10 µM; 24 h; SM minimal medium; subpopulation (auxotrophy): HM
Outline: as §1

[10] = system: Saccharomyces cerevisiae BY4741 SeMeCo community; experiment: z-score of subpopulation abundance vs DMSO median, subpopulation auxotrophic for UM; higher = larger share of this subpopulation than in DMSO controls; details: 10 µM; 24 h; SM minimal medium; subpopulation (auxotrophy): UM
Outline: as §1

[11] = system: Saccharomyces cerevisiae BY4741 SeMeCo community; experiment: z-score of subpopulation abundance vs DMSO median, subpopulation auxotrophic for HL; higher = larger share of this subpopulation than in DMSO controls; details: 10 µM; 24 h; SM minimal medium; subpopulation (auxotrophy): HL
Outline: as §1

[12] = system: Saccharomyces cerevisiae BY4741 SeMeCo community; experiment: z-score of subpopulation abundance vs DMSO median, subpopulation auxotrophic for HLU; higher = larger share of this subpopulation than in DMSO controls; details: 10 µM; 24 h; SM minimal medium; subpopulation (auxotrophy): HLU
Outline: as §1

[13] = system: Saccharomyces cerevisiae BY4741 SeMeCo community; experiment: z-score of subpopulation abundance vs DMSO median, subpopulation auxotrophic for HLM; higher = larger share of this subpopulation than in DMSO controls; details: 10 µM; 24 h; SM minimal medium; subpopulation (auxotrophy): HLM
Outline: as §1

[14] = system: Saccharomyces cerevisiae BY4741 SeMeCo community; experiment: z-score of subpopulation abundance vs DMSO median, subpopulation auxotrophic for HUM; higher = larger share of this subpopulation than in DMSO controls; details: 10 µM; 24 h; SM minimal medium; subpopulation (auxotrophy): HUM
Outline: as §1

[15] = system: Saccharomyces cerevisiae BY4741 SeMeCo community; experiment: z-score of subpopulation abundance vs DMSO median, subpopulation auxotrophic for HLUM; higher = larger share of this subpopulation than in DMSO controls; details: 10 µM; 24 h; SM minimal medium; subpopulation (auxotrophy): HLUM
Outline: as §1

[16] = system: Saccharomyces cerevisiae BY4741 SeMeCo community; experiment: z-score of subpopulation abundance vs DMSO median, subpopulation auxotrophic for HU; higher = larger share of this subpopulation than in DMSO controls; details: 10 µM; 24 h; SM minimal medium; subpopulation (auxotrophy): HU
Outline: as §1

[17] = system: Saccharomyces cerevisiae BY4741 SeMeCo community; experiment: z-score of subpopulation abundance vs DMSO median, subpopulation auxotrophic for LUM; higher = larger share of this subpopulation than in DMSO controls; details: 10 µM; 24 h; SM minimal medium; subpopulation (auxotrophy): LUM
Outline: as §1

| SMILES | mean cell size [1] | z-score of prototroph abundance [2] | z-score of subpopulation abundance [3] | z-score of subpopulation abundance [4] | z-score of subpopulation abundance [5] | z-score of subpopulation abundance [6] | z-score of subpopulation abundance [7] | z-score of subpopulation abundance [8] | z-score of subpopulation abundance [9] | z-score of subpopulation abundance [10] | z-score of subpopulation abundance [11] | z-score of subpopulation abundance [12] | z-score of subpopulation abundance [13] | z-score of subpopulation abundance [14] | z-score of subpopulation abundance [15] | z-score of subpopulation abundance [16] | z-score of subpopulation abundance [17] |
| --- | --- | --- | --- | --- | --- | --- | --- | --- | --- | --- | --- | --- | --- | --- | --- | --- | --- |
| Nc1ccc(/N=N/c2ccccc2)c(N)n1 [Phenazopyridine HCl] | 12.5 ± 0.25 | 2.41 | 0.28 | 0.42 | -2.82 | 1.88 | -2.56 | 0.47 | 0.02 | -2.74 | 0.92 | -1.56 | 0.39 | -1.7 | -0.54 |  |  |
| CC1=C(C(=O)OC(C)C)C(c2cccc([N+](=O)[O-])c2)C(C(=O)OC2CN(C(c3ccccc3)c3ccccc3)C2)=C(N)N1 (centres undefined) [Azelnidipine] | 12.5 ± 0.34 |  | -0.27 | -0.9 | 0.39 | 0.22 | 0.86 | -0.63 | 0.77 | 0.01 | -0.34 | -0.12 | 0.09 | 0.26 |  | 1.39 | 0.01 |
| Oc1c(I)cc(Cl)c2cccnc12 [Clioquinol] | 13.1 ± 0.49 | -17.7 | -0.87 | -0.06 | -1.64 | 9.23 | 10.4 | 5.23 | 37.7 | 6.49 | 9.34 | 41 | 119 | 16.6 |  | 16 | 9.68 |
| CC1=C(C(=O)O)N2C(=O)[C@@H](NC(=O)[C@H](N)C3=CCC=CC3)[C@H]2SC1 [Cefradine] | 12.12 ± 0.02 | 0.86 | -0.36 | 0.14 | 0.07 | -0.04 | -1.14 | -0.58 | -0.73 |  |  | -0.16 | 0.04 | -0.79 | 0.1 |  | -0.81 |
| COc1c(N2CCNC(C)C2)c(F)cc2c(=O)c(C(=O)O)cn(C3CC3)c12 (centres undefined) [Gatifloxacin] | 12.4 ± 0.17 | -0.15 | -0.13 | -0.51 | 0.81 | -0.44 | 0.36 | -0.79 | -0.89 |  | -0.93 | -0.36 | -0.34 | 0.51 |  | 0.38 | -0.33 |
| CCOC(=O)c1ccc(O)cc1 [Ethylparaben] | 12.5 ± 0.25 | -1.38 | -0.6 | -0.33 |  | -0.25 | 0.65 | -0.67 | -0.62 | 1.66 | -0.54 | -0.25 | 0.26 | 0.44 |  | 1.78 | 0.63 |
| CN(C)CCOc1ccc(/C(=C(/CCCl)c2ccccc2)c2ccccc2)cc1 [Toremifene Citrate] | 12.1 ± 0.2 | -1.18 | -0.37 | 0.06 |  | 2.17 | 0.34 | 0.69 | 0.66 | 0.54 | 1.37 | 1.1 | 1.44 | 0.27 | -0.23 |  |  |
